Assay results taken from PubChem BioAssay (Tox21).
Records with an inconclusive call do not appear. The source made the active and inactive calls. Unless noted, calls come from the whole dose curve; as a rule, active = well fitted curve in the direction sought with a large enough effect in the repeat runs; inconclusive = weak or mixed curves; inactive = no such curve, though single readings can be large; an effect the other way counts as inactive or inconclusive.

Experiments:
[1] = qHTS RealTime-Glo MT Cell Viability Assay in HEK293 cells - 8 hour (AID 1224887); note: top concentration of the series differs between compounds; nearly all actives have a fitted effect of over 50% in size
Summary of the method: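 600 cells/well were plated with the nonlytic NanoLuc/prosubstrate reagent, pre-incubated 5 h, then given 23 nL of compound in DMSO. Incubation at 37 C for 40 h, with luminescence from viable-cell-reduced substrate read repeatedly from 0 h.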

[2] = qHTS RealTime-Glo MT Cell Viability Assay in HepG2 cells - 0 hour (AID 1224889); note: nearly all actives have a fitted effect of over 50% in size
Summary of the method: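 Cells + NanoLuc/prosubstrate dispensed (600 cells/well) → 5 h at 37 C/5% CO2 → compounds in DMSO transferred → 40 h incubation at 37 C, luminescence read at 0, 8, 16, 24, 32, 40 h.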

[3] = A CellTox Green Cytotoxicity Assay to monitor cytotoxicity in HepG2 cells - 8 hour (AID 1224890); note: nearly all actives have a fitted effect of over 45% in size
Summary of the method: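 HepG2 cells, 600/well, preincubated 5 h with CellTox Green dye, then exposed to Tox21 compounds in DMSO at 37 C for up to 40 h. Dead-cell DNA fluorescence read at the indicated time point.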

[4] = qHTS assay to identify small molecule antagonists of the estrogen receptor alpha (ER-alpha) signaling pathway using the BG1 cell line in the presence of 0.1 nM 17-beta-estradiol - cell viability counter screen (AID 1259241); note: nearly all actives have a fitted effect of over 40% in size
Summary of the method: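 In this screen, hormone-deprived VM7Luc4E2 cells were seeded at 4,000 per well, dosed with compound and 0.1 nM estradiol final, and incubated 22 hr at 37C and 5% CO2; fluorogenic live-cell protease signal reported viability.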

[5] = qHTS assay to identify small molecule antagonists of the androgen receptor (AR) signaling pathway using the MDA cell line in the presence of 0.5 nM R1881 - cell viability counter screen (AID 1259242); note: nearly all actives have a fitted effect of over 45% in size
Summary of the method: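 MDA-kb2 cells (MMTV-luciferase, AR/GR responsive) were treated with compounds plus 0.5 nM R1881 (final) for 16 hr at 37C, 0% CO2. Viability was then read in the same wells as live-cell protease fluorescence (CellTiter-Fluor, 30 min).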

[6] = biological target: Androgen receptor (Homo sapiens) (UniProt P10275); experiment: qHTS assay to identify small molecule antagonists of the androgen receptor (AR) signaling pathway using the MDA cell line in the presence of 0.5 nM R1881 (AID 1259243); note: nearly all actives have a fitted effect of over 50% in size
Chain of Androgen receptor (Homo sapiens) (P10275 whole entry, looked up): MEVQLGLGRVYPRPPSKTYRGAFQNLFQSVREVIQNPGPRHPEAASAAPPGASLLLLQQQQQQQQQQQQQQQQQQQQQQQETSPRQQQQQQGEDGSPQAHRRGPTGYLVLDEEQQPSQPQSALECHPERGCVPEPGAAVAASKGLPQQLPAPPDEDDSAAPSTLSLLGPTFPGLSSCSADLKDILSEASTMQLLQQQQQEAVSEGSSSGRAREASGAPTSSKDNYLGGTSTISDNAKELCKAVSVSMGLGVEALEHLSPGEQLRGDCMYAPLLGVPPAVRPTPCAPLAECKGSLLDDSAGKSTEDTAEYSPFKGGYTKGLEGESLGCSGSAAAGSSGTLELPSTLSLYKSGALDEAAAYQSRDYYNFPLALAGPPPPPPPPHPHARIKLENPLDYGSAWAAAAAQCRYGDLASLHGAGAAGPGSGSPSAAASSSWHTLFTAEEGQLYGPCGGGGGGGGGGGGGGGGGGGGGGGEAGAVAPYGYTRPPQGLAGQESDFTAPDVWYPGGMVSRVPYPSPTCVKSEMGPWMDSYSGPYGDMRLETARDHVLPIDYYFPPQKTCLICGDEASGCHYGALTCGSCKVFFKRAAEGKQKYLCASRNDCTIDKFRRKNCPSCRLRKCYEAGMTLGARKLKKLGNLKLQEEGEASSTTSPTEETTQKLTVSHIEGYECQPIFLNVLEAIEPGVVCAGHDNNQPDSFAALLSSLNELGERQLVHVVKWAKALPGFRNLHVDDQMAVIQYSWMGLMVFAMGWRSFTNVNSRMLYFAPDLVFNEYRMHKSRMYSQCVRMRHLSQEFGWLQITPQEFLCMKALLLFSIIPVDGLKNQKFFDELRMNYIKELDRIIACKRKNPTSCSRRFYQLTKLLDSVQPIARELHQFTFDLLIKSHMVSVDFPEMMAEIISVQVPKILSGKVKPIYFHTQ
Summary of the method: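 MDA-kb2 cells (MMTV-luciferase, responsive to AR and GR) at 3,000/well, rested 5 h at 37C, 0% CO2, then given compounds plus 0.5 nM R1881 (final) for 16 hr. Luciferase read with ONE-Glo after 30 min at room temperature.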

[7] = biological target: Estrogen receptor (Homo sapiens) (UniProt P03372); experiment: qHTS assay to identify small molecule antagonists of the estrogen receptor alpha (ER-alpha) signaling pathway using the BG1 cell line in the presence of 0.1 nM 17-beta-estradiol (AID 1259244); note: nearly all actives have a fitted effect of over 50% in size
Chain of Estrogen receptor (Homo sapiens) (P03372 whole entry, looked up): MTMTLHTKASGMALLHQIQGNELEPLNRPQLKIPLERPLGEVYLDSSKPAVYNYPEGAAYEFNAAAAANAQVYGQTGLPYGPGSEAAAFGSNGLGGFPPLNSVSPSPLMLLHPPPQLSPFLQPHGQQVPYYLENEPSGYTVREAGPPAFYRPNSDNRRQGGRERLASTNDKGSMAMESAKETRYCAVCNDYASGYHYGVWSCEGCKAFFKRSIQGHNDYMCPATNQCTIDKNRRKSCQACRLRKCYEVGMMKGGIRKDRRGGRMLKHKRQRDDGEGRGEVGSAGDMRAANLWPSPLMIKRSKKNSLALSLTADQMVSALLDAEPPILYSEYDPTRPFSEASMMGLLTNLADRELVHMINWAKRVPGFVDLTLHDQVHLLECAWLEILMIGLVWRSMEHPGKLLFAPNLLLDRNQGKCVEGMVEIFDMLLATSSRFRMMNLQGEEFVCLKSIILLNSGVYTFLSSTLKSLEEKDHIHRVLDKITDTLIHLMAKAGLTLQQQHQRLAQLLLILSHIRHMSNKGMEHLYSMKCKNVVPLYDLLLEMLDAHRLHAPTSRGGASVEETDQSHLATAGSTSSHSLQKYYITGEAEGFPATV
Summary of the method: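 VM7Luc4E2 cells (endogenous full-length ER-alpha, 4×ERE-luciferase), kept 5 days in phenol red-free, charcoal-stripped FBS medium; 4,000 cells/well. Compounds added with 0.1 nM (final) 17beta-estradiol, 22 hr at 37C; luminescence read with ONE-Glo after 30 min.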

[8] = qHTS assay to identify small molecule HDAC inhibitors (AID 1259364); note: top concentration of the series differs between compounds; nearly all actives have a fitted effect of over 45% in size
Summary of the method: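 Wild-type HCT-116 cells, plated overnight at 37 C, exposed to compounds 2 hr at 37 C; luminogenic HDAC-Glo substrate then added 30 min at room temperature. Luminescence reports relative endogenous class I/II HDAC activity.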

[9] = qHTS assay to identify small molecule HDAC inhibitors - cell viability counter screen (AID 1259365)
Summary of the method: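 Measured quantity is CellTiter-Glo luminescence from wild-type HCT-116 cells after compound incubation of 2hr at 37C, 5% CO2; reagent developed 30min at room temperature.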

[10] = qHTS assay to identify small molecule agonists of the sonic hedgehog signaling (Shh) pathway - cell viability counter screen (AID 1259366); note: nearly all actives have a fitted effect of over 50% in size
Summary of the method: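 In quantitative high-throughput format, 3T3 Gli1-Luc cells were exposed to compounds for 24hr and multiplexed for viability using CellTiter-Fluor, incubated 1hr at 37C before the fluorescence read.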

[11] = qHTS assay to identify small molecule antagonists of the sonic hedgehog signaling (Shh) pathway - cell viability counter screen (AID 1259367); note: nearly all actives have a fitted effect of over 55% in size
Summary of the method: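 Cells: 3T3 Gli1-Luc, 2,000/well, 4 hr pre-incubation. Compounds in DMSO, then conditioned medium. Incubation 24 hr, 37C, 5% CO2. CellTiter-Fluor at 23 hr, 1 hr, fluorescence.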

[12] = qHTS assay to identify small molecule agonists of the sonic hedgehog signaling (Shh) pathway (AID 1259368; calls by dose curve;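 note: NIH/3T3-derived 3T3Gli1-Luc cells carrying a stable Gli1-driven firefly luciferase reporter; series mostly up to about 92 µM; nearly all actives have a fitted effect of over 15% in size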)
Summary of the method: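 NIH/3T3-derived 3T3Gli1-Luc cells with stably integrated Gli1-driven firefly luciferase, 2,000 cells/well, compounds added after 4 hr. Incubated 24 hr at 37C, 5% CO2; luminescence read after 30 min with luciferase reagent at room temperature.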

[13] = qHTS assay to identify small molecule antagonists of the sonic hedgehog signaling (Shh) pathway (AID 1259369; calls by dose curve; note: nearly all actives have a fitted effect of over 45% in size)
Summary of the method: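 NIH/3T3-derived Gli1-Luc reporter cells plated 4 h, dosed with compound, then stimulated with conditioned medium for 24 h at 37 C. Firefly luciferase luminescence read after 30 min with detection reagent at room temperature.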

[14] = biological target: Estrogen receptor beta (Homo sapiens) (UniProt Q92731); experiment: qHTS assay to identify small molecule agonists of the estrogen receptor beta (ER-beta) signaling pathway (AID 1259377; active = well fitted activation curve with a large enough effect in the signal ratio in the repeat runs, not every such curve was filed as active; the % refers to the signal ratio)
Chain of Estrogen receptor beta (Homo sapiens) (Q92731 whole entry, looked up): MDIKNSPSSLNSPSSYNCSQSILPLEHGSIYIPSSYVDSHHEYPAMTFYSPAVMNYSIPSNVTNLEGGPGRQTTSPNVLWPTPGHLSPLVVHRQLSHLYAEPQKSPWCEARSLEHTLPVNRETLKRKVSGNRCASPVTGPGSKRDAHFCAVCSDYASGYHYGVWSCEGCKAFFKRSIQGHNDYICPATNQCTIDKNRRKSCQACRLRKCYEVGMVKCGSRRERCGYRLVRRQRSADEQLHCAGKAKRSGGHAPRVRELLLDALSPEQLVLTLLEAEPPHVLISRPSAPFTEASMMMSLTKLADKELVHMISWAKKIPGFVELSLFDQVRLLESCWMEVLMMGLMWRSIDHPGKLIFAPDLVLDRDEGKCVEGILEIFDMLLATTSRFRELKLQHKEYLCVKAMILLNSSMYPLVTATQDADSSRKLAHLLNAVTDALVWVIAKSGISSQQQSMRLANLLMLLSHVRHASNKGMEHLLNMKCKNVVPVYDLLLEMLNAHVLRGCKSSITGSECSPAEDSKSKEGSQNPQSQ
Summary of the method: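 Reporter cells (HEK293T, ER-beta-UAS-bla) receive compounds or DMSO after a 6 hr pre-incubation. They then incubate 16 hr at 37C/5% CO2, and fluorescence from LiveBLAzer B/G substrate is measured after 2 hours at room temperature.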

[15] = biological target: Estrogen receptor beta (Homo sapiens) (UniProt Q92731); experiment: qHTS assay to identify small molecule antagonists of the estrogen receptor beta (ER-beta) signaling pathway (AID 1259378; active = well fitted inhibition curve with a large enough effect in the signal ratio in the repeat runs, not every such curve was filed as active; the % refers to the signal ratio)
Summary of the method: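 Antagonist mode: compounds added to beta-lactamase reporter HEK293T ER-beta-UAS cells stimulated with E2 (1nM final), 16 hr at 37C. LiveBLAzer B/G FRET substrate, 2 hours room temperature, fluorescence read-out.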

[16] = qHTS assay to identify small molecule agonists of the androgen receptor (AR) signaling pathway in the presence of an antagonist - cell viability counter screen (AID 1259379);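 note: MDA-kb2 human breast cancer cells carrying an MMTV luciferase reporter; series mostly up to about 92 µM; nearly all actives have a fitted effect of over 25% in size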
Summary of the method: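 MDA-kb2 cells (MMTV-luciferase, AR/GR), 3,000/well, 5 h attachment, then 3.0 µM nilutamide (final) and compounds at 15 concentrations. Viability by CellTiter-Fluor fluorescence after 16 h at 37 °C, 0% CO2, in the reporter wells.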

[17] = qHTS assay to identify small molecule agonists of the estrogen receptor beta (ER-beta) signaling pathway - cell viability counter screen (AID 1259380); note: nearly all actives have a fitted effect of over 30% in size
Summary of the method: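 ER-beta-UAS-bla HEK293T cells in medium with 2% charcoal-stripped FBS, pre-incubated 6 hr, then treated 16 hr at 37C. Cytotoxicity read in the same wells by CellTiter-Glo luminescence after 30 min at room temperature.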

[18] = biological target: Androgen receptor (Homo sapiens) (UniProt P10275); experiment: qHTS assay to identify small molecule agonists of the androgen receptor (AR) signaling pathway in the presence of an antagonist (AID 1259381; calls by dose curve; note: nearly all actives have a fitted effect of over 15% in size)
Summary of the method: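 MDA-kb2 cells carrying MMTV-luciferase (AR/GR responsive), 3,000 cells/well, co-treated with 3.0 uM nilutamide final. Compounds at 15 concentrations, 16 hr at 37C without CO2. Luciferase luminescence read after 30 min with ONE-Glo.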

[19] = A CellTox Green Cytotoxicity Assay to monitor cytotoxicity in HEK293 cells - 16 hour (AID 1224888); note: nearly all actives have a fitted effect of over 35% in size
Summary of the method: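 HEK293 cells, 600/well, were preincubated 5 hours and then exposed to compounds at 37 C for up to 40 hours. A cell-impermeant cyanine dye staining dead-cell DNA was read by fluorescence at 0, 8, 16, 24, 32 and 40 h time points.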

[20] = qHTS assay to identify small molecule phospholipidosis (PLD) inducers (AID 1259344; active = well fitted curve in the direction sought with a large enough effect; an effect the other way counts as inactive or inconclusive)
Summary of the method: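 Phospholipidosis is scored by imaging LipidTOX-stained pits in HepG2 cells exposed to compound for 24 h at 37 C; pit counts and integrated intensities per well and per cell serve as outputs.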
% is set by controls: 0 for no effect and ±100 for the full control effect.

Cc1c(C(=O)c2c[nH]n(C)c2=O)ccc(S(C)(=O)=O)c1C1=NOCC1
inactive: Potency [1] | Potency [2] | Potency [3] | outcome [4] | outcome [5] | Potency [6] | outcome [7] | Potency [8] | outcome [9] | outcome [10] | outcome [11] | outcome [12] | Potency [13] | Potency [14] | Potency [15] | outcome [16] | outcome [17] | outcome [18]

CCCCCCCCCOC(=O)c1ccccc1C(=O)OCCCCCCCCC
inactive: Potency [1] | Potency [2] | Potency [3] | outcome [4] | outcome [5] | Potency [6] | outcome [7] | Potency [8] | outcome [9] | outcome [10] | outcome [11] | outcome [12] | Potency [13] | Potency [14] | Potency [15] | outcome [16] | outcome [17] | outcome [18]

C/C(CC(C)C)=N\O
inactive: Potency [1] | Potency [19] | Potency [3] | outcome [4] | outcome [5] | outcome [7] | Potency [8] | outcome [9] | outcome [10] | outcome [11] | outcome [12] | Potency [13] | Potency [14] | Potency [15] | outcome [16] | outcome [17]

COC(=O)CCCCC(CCSS/C(CCO)=C(\C)N(C=O)Cc1cnc(C)nc1N)SC(C)=O (stereo unspecified)
inactive: Potency [1] | Potency [2] | Potency [3] | outcome [4] | outcome [5] | Potency [6] | outcome [7] | Potency [8] | outcome [9] | outcome [10] | outcome [11] | outcome [12] | Potency [13] | Potency [14] | Potency [15] | outcome [16] | outcome [17] | outcome [18]

Cc1ccc(C)c([N+](=O)[O-])c1
inactive: Potency [1] | Potency [19] | Potency [3] | outcome [4] | Potency [8] | outcome [9] | outcome [10] | outcome [11] | outcome [12] | Potency [13] | Potency [14] | Potency [15] | outcome [16] | outcome [17]

O=C(CCCl)NCCc1ccccc1
inactive: Potency [1] | Potency [2] | Potency [3] | outcome [4] | outcome [5] | Potency [6] | outcome [7] | outcome [9] | outcome [10] | outcome [11] | outcome [12] | Potency [13] | Potency [14] | Potency [15] | outcome [16] | outcome [17] | outcome [18]

O=C=NCC1CCCC(CN=C=O)C1 (stereo unspecified)
inactive: Potency [1] | Potency [2] | Potency [3] | outcome [4] | outcome [5] | outcome [7] | Potency [8] | outcome [9] | outcome [10] | outcome [11] | outcome [12] | Potency [13] | Potency [14] | outcome [16]

N[C@@H](Cc1ccc(O)cc1)C(=O)O
inactive: activity change, negative = cytotoxicity [1] 10.4% [at 6.97 µM] | activity change [19] 0.851% [at 6.97 µM, stronger effect = higher value] | cytotoxicity increase [3] -2.53% [at 6.97 µM] | activity change, negative = cytotoxicity [4] -0.913% [at 8.39 µM] | viability change, negative = cytotoxic [5] 0.626% [at 8.39 µM] | outcome [20] | activity change, negative = inhibition [8] 6.85% [at 8.39 µM] | activity change, negative = cytotoxicity [9] 0.0609% [at 8.39 µM] | viability change, negative = cytotoxic [10] -1.95% [at 8.39 µM] | viability change, negative = cytotoxic [11] 0.133% [at 8.39 µM] | activity change [12] -0.171% [at 8.39 µM] | activity change, negative = inhibition [13] 29.1% [at 8.39 µM] | activation [14] 4.88% [at 8.39 µM] | activity, negative = inhibition [15] -4.71% [at 8.39 µM] | activity change, negative = cytotoxicity [16] 0.232% [at 8.39 µM] | activity change, negative = cytotoxicity [17] 10.1% [at 8.39 µM]

c1ccc(-c2nn[nH]n2)cc1
inactive: Potency [1] | Potency [19] | Potency [3] | outcome [4] | outcome [5] | outcome [7] | Potency [8] | outcome [9] | outcome [10] | outcome [11] | outcome [12] | Potency [13] | Potency [14] | Potency [15] | outcome [16] | outcome [17]

CC(C)CCOC(=O)c1ccccc1
inactive: Potency [1] | Potency [19] | Potency [3] | outcome [4] | outcome [5] | Potency [8] | outcome [9] | outcome [10] | outcome [11] | outcome [12] | Potency [13] | outcome [16] | outcome [17]

OC[C@H]1O[C@@H](O[C@@H]2[C@@H](CO)O[C@](O)(CO)[C@H]2O)[C@H](O)[C@@H](O)[C@H]1O
inactive: Potency [1] | Potency [2] | Potency [3] | outcome [4] | outcome [5] | Potency [6] | outcome [7] | outcome [20] | Potency [8] | outcome [9] | outcome [10] | outcome [11] | outcome [12] | Potency [13] | outcome [16] | outcome [17] | outcome [18]

CCCC(=O)Nc1ccc(OCC(O)CNC(C)C)c(C(C)=O)c1 (stereo unspecified)
inactive: Potency [1] | Potency [2] | Potency [3] | outcome [4] | outcome [5] | outcome [7] | outcome [20] | outcome [9] | outcome [10] | outcome [11] | outcome [12] | Potency [13] | Potency [14] | Potency [15] | outcome [16] | outcome [17]

CC(=O)O[C@H]1C[C@@H]2CC[C@@]1(C)C2(C)C
inactive: Potency [1] | Potency [3] | outcome [4] | outcome [5] | Potency [6] | Potency [8] | outcome [9] | outcome [10] | outcome [11] | outcome [12] | Potency [14] | Potency [15] | outcome [16] | outcome [17] | outcome [18]

CCO
inactive: Potency [19] | Potency [2] | Potency [3] | outcome [4] | outcome [5] | Potency [6] | outcome [7] | outcome [9] | outcome [10] | outcome [11] | outcome [12] | Potency [13] | Potency [14] | Potency [15] | outcome [16] | outcome [17] | outcome [18]

CCC(=O)c1c(O)cc(O)cc1O
inactive: Potency [1] | Potency [2] | Potency [3] | outcome [4] | Potency [6] | outcome [7] | outcome [20] | Potency [8] | outcome [9] | outcome [10] | outcome [11] | outcome [12] | Potency [13] | Potency [15] | outcome [16] | outcome [18]
